# Source: the supplement of paper PMC8728848
# Many of the other results were omitted from the sample, so the strongest signals are more common in it than they were.
# B1: PNGase F (Flavobacterium meningosepticum) (protein)
# chain: GIPAPADNTVNIKTFDKVKNAFGDGLSQSAEGTFTFPADVTAVKTIKMFIKNECPNKTCLEWDRYANVYVKNKTTGEWYEIGRFITPYWVGTEKLPRGLEIDVTDFKSLLSGNTELKIYTETWLAKGREYSVDFDIVYGTPDYKYSAVVPVVQYNKSSIDGVPYGKAHTLALKKNIQLPTNTEKAYLRTTISGWGHAKPYDAGSRGCAEWCFRTHTIAINNSNTFQHQLGALGCSANPINNQSPGNWTPDRAGWCPGMAVPTRIDVLNNSLIGSTFSYEYKFQNWTNNGTNGDAFYAISSFVIAKSNTPISAPVVTNLDPHHHHHH
# Experiments:
# Assay in all cases: glycan array binding signal (z-score within array); higher = stronger binding
# Conditions in all cases: glycan notation: IUPAC condensed, linker removed; mutation: D57L
# [1] = target: Fuc(a1-2)Gal(b1-3)GlcNAc(b1-2)Man(a1-3)[Fuc(a1-2)Gal(b1-3)GlcNAc(b1-2)Man(a1-6)]Man(b1-4)GlcNAc(b1-4)GlcNAc
# How it was run: (§1)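 The binding signal is a Z-score computed within each array. Data were drawn from 3228 arrays in the Consortium for Functional Glycomics database, restricted to those with a known protein sequence. Scores were averaged over arrays of the same protein sequence at different concentrations or buffers, and over linkers, and negative values can be taken as non-binding.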
# [2] = target: Fuc(a1-2)Gal(b1-3)GlcNAc(b1-3)Gal(b1-4)Glc
# How it was run: as §1
# [3] = target: Fuc(a1-2)Gal(b1-3)GlcNAc(b1-3)[Gal(b1-4)GlcNAc(b1-6)]Gal(b1-4)Glc
# How it was run: as §1
# [4] = target: Fuc(a1-2)Gal(b1-3)GlcNAc(b1-3)[Neu5Ac(a2-6)Gal(b1-4)GlcNAc(b1-6)]Gal(b1-4)Glc
# How it was run: as §1
# [5] = target: Fuc(a1-2)Gal(b1-4)Fuc(a1-3)]GlcNAc(b1-2)Man(a1-3)[Fuc(a1-2)Gal(b1-4)[Fuc(a1-3)]GlcNAc(b1-2)Man(a1-6)]Man(b1-4)GlcNAc(b1-4)GlcNAc
# How it was run: as §1
# [6] = target: Fuc(a1-2)Gal3S(b1-4)GlcNAc
# How it was run: as §1
# [7] = target: Fuc(a1-2)Gal6S(b1-3)GlcNAc6S
# How it was run: as §1
# [8] = target: Fuc(a1-2)[Gal(a1-3)]Gal(b1-3)GalNAc(b1-3)Gal(a1-4)Gal(b1-4)Glc
# How it was run: as §1
# [9] = target: Fuc(a1-2)[Gal(a1-3)]Gal(b1-4)GlcNAc(b1-2)Man(a1-3)[Fuc(a1-2)[Gal(a1-3)]Gal(b1-4)GlcNAc(b1-2)Man(a1-6)]Man(b1-4)GlcNAc(b1-4)[Fuc(a1-6)]GlcNAc
# How it was run: as §1
# [10] = target: Fuc(a1-2)[Gal(a1-3)]Gal(b1-4)GlcNAc(b1-6)GalNAc
# How it was run: as §1
# [11] = target: Fuc(a1-3)[Gal3S(b1-4)]GlcNAc6S
# How it was run: as §1
# [12] = target: Gal(a1-3)GalNAc
# How it was run: as §1
# [13] = target: Gal(b1-3)GalNAc(b1-4)Gal(b1-4)Glc
# How it was run: as §1
# [14] = target: Gal(b1-3)GlcNAc(b1-3)Gal(b1-4)GlcNAc
# How it was run: as §1
# [15] = target: Gal(b1-3)[Fuc(a1-4)]GlcNAc(b1-2)Man(a1-3)[Gal(b1-3)[Fuc(a1-4)]GlcNAc(b1-2)Man(a1-6)]Man(b1-4)GlcNAc(b1-4)[Fuc(a1-6)]GlcNAc
# How it was run: as §1
# [16] = target: Gal(b1-4)GlcNAc(a1-6)Gal(b1-4)GlcNAc
# How it was run: as §1
# [17] = target: Gal(b1-4)GlcNAc(b1-2)Man(a1-3)[Man(a1-6)]Man(b1-4)GlcNAc(b1-4)GlcNAc
# How it was run: as §1
# [18] = target: Gal(b1-4)GlcNAc(b1-2)Man(a1-6)Man(b1-4)GlcNAc(b1-4)GlcNAc
# How it was run: as §1
# [19] = target: Gal(b1-4)GlcNAc(b1-3)Gal(b1-4)GlcNAc(b1-2)[Gal(b1-4)GlcNAc(b1-3)Gal(b1-4)GlcNAc(b1-6)]Man(a1-6)[Gal(b1-4)GlcNAc(b1-3)Gal(b1-4)GlcNAc(b1-2)Man(a1-3)]Man(b1-4)GlcNAc(b1-4)GlcNAc
# How it was run: as §1
# [20] = target: Gal(b1-4)GlcNAc(b1-3)Gal(b1-4)GlcNAc(b1-3)Gal(b1-4)GlcNAc(b1-2)Man(a1-3)[Gal(b1-4)GlcNAc(b1-3)Gal(b1-4)GlcNAc(b1-3)Gal(b1-4)GlcNAc(b1-2)Man(a1-6)]Man(b1-4)GlcNAc(b1-4)[Fuc(a1-6)]GlcNAc
# How it was run: as §1
# [21] = target: Gal(b1-4)GlcNAc(b1-3)Gal(b1-4)GlcNAc(b1-3)Gal(b1-4)GlcNAc(b1-3)Gal(b1-4)GlcNAc(b1-3)Gal(b1-4)GlcNAc(b1-2)Man(a1-3)[Gal(b1-4)GlcNAc(b1-3)Gal(b1-4)GlcNAc(b1-3)Gal(b1-4)GlcNAc(b1-3)Gal(b1-4)GlcNAc(b1-3)Gal(b1-4)GlcNAc(b1-2)Man(a1-6)]Man(b1-4)GlcNAc(b1-4)[Fuc(a1-6)]GlcNAc
# How it was run: as §1
# [22] = target: Gal(b1-4)GlcNAc(b1-3)[GlcNAc(b1-6)]Gal(b1-4)GlcNAc
# How it was run: as §1
# [23] = target: Gal3S(b1-3)GalNAc
# How it was run: as §1
# [24] = target: Gal3S6S(b1-4)GlcNAc6S
# How it was run: as §1
# [25] = target: Gal6S(b1-4)Glc
# How it was run: as §1
# [26] = target: Gal6S(b1-4)GlcNAc
# How it was run: as §1
# [27] = target: Glc(a1-6)Glc(a1-6)Glc
# How it was run: as §1
# [28] = target: Glc(a1-6)Glc(a1-6)Glc(a1-6)Glc
# How it was run: as §1
# [29] = target: GlcNAc(b1-2)[GlcNAc(b1-4)]Man(a1-3)[GlcNAc(b1-2)Man(a1-6)]Man(b1-4)GlcNAc(b1-4)GlcNAc
# How it was run: as §1
binder,measurement,setting,value
B1,glycan array binding signal (z-score),[1],3.35
same,glycan array binding signal (z-score),[2],-0.517
same,glycan array binding signal (z-score),[3],0.038
same,glycan array binding signal (z-score),[4],-0.604
same,glycan array binding signal (z-score),[5],7.24
same,glycan array binding signal (z-score),[6],-0.942
same,glycan array binding signal (z-score),[7],4.52
same,glycan array binding signal (z-score),[8],-0.247
same,glycan array binding signal (z-score),[9],1.68
same,glycan array binding signal (z-score),[10],1.12
same,glycan array binding signal (z-score),[11],-0.29
same,glycan array binding signal (z-score),[12],-0.507
same,glycan array binding signal (z-score),[13],-0.31
same,glycan array binding signal (z-score),[14],-0.079
same,glycan array binding signal (z-score),[15],4.53
same,glycan array binding signal (z-score),[16],-1.25
same,glycan array binding signal (z-score),[17],2.77
same,glycan array binding signal (z-score),[18],0.974
same,glycan array binding signal (z-score),[19],3.43
same,glycan array binding signal (z-score),[20],0.367
same,glycan array binding signal (z-score),[21],0.345
same,glycan array binding signal (z-score),[22],3.02
same,glycan array binding signal (z-score),[23],-0.275
same,glycan array binding signal (z-score),[24],3.81
same,glycan array binding signal (z-score),[25],0.11
same,glycan array binding signal (z-score),[26],-0.941
same,glycan array binding signal (z-score),[27],0.269
same,glycan array binding signal (z-score),[28],1.14
same,glycan array binding signal (z-score),[29],-0.836
